Source: the supplement of paper PMC8728848
This is one part of a sample in which the strongest signals are shown more often than they occur.

Columns and labels:
Assay in all cases: glycan array binding signal (z-score within array); higher = stronger binding
Conditions in all cases: glycan notation: IUPAC condensed, linker removed
[1] = target: Gal(b1-4)GlcNAc(b1-3)Gal(b1-4)GlcNAc(b1-3)Gal(b1-4)GlcNAc(b1-3)Gal(b1-4)GlcNAc(b1-3)Gal(b1-4)GlcNAc(b1-3)Gal(b1-4)GlcNAc(b1-2)Man(a1-3)[Gal(b1-4)GlcNAc(b1-3)Gal(b1-4)GlcNAc(b1-3)Gal(b1-4)GlcNAc(b1-3)Gal(b1-4)GlcNAc(b1-3)Gal(b1-4)GlcNAc(b1-3)Gal(b1-4)GlcNAc(b1-2)Man(a1-6)]Man(b1-4)GlcNAc(b1-4)GlcNAc
Summary of the method: (§1)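 Glycan array data came from 3228 arrays in the Consortium for Functional Glycomics database, and only arrays with an available protein sequence were kept. Glycan names were put into IUPAC-condensed notation, and columns mapping to the same glycan were averaged. The binding signal is a within-array Z-score, averaged across arrays of one protein sequence run at different concentrations or buffers and across linkers. A negative Z-score can be read as non-binding.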

[2] = target: Gal3S(b1-4)GlcNAc
Summary of the method: as §1

[3] = target: Gal3S(b1-4)GlcNAc6S
Summary of the method: as §1

[4] = target: Gal6S(b1-4)GlcNAc6S
Summary of the method: as §1

[5] = target: GalNAc(b1-3)Gal
Summary of the method: as §1

[6] = target: GalNAc(b1-4)GlcNAc(b1-2)Man(a1-3)[GalNAc(b1-4)GlcNAc(b1-2)Man(a1-6)]Man(b1-4)GlcNAc(b1-4)GlcNAc
Summary of the method: as §1

[7] = target: GlcNAc(b1-2)Gal(b1-3)GalNAc
Summary of the method: as §1

[8] = target: GlcNAc(b1-2)Man(a1-3)[GlcNAc(b1-2)Man(a1-6)]Man(b1-4)GlcNAc(b1-4)GlcNAc
Summary of the method: as §1

[9] = target: GlcNAc(b1-2)Man(a1-3)[GlcNAc(b1-4)][GlcNAc(b1-2)Man(a1-6)]Man(b1-4)GlcNAc(b1-4)GlcNAc
Summary of the method: as §1

[10] = target: GlcNAc(b1-2)[GlcNAc(b1-6)]Man(a1-6)[GlcNAc(b1-2)Man(a1-3)]Man(b1-4)GlcNAc(b1-4)[Fuc(a1-6)]GlcNAc
Summary of the method: as §1

[11] = target: GlcNAc(b1-3)Gal(b1-4)GlcNAc(b1-3)Gal(b1-4)GlcNAc(b1-3)Gal(b1-4)GlcNAc(b1-3)Gal(b1-4)GlcNAc(b1-2)Man(a1-3)[GlcNAc(b1-3)Gal(b1-4)GlcNAc(b1-3)Gal(b1-4)GlcNAc(b1-3)Gal(b1-4)GlcNAc(b1-3)Gal(b1-4)GlcNAc(b1-2)Man(a1-6)]Man(b1-4)GlcNAc(b1-4)[Fuc(a1-6)]GlcNAc
Summary of the method: as §1

[12] = target: GlcNAc(b1-6)GalNAc
Summary of the method: as §1

[13] = target: Kdn(a2-3)Gal(b1-4)Glc
Summary of the method: as §1

[14] = target: Neu5Ac(a2-3)Gal(b1-3)GlcNAc(b1-6)GalNAc
Summary of the method: as §1

[15] = target: Neu5Ac(a2-3)Gal(b1-3)GlcNAc6S
Summary of the method: as §1

[16] = target: Neu5Ac(a2-3)Gal(b1-3)[Fuc(a1-4)]GlcNAc(b1-3)Gal(b1-3)[Fuc(a1-4)]GlcNAc
Summary of the method: as §1

[17] = target: Neu5Ac(a2-3)Gal(b1-4)GlcNAc(b1-2)[Neu5Ac(a2-3)Gal(b1-4)GlcNAc(b1-6)]Man(a1-6)[Neu5Ac(a2-3)Gal(b1-4)GlcNAc(b1-2)Man(a1-3)]Man(b1-4)GlcNAc(b1-4)GlcNAc
Summary of the method: as §1

[18] = target: Neu5Ac(a2-3)Gal(b1-4)[Fuc(a1-3)]GlcNAc(b1-6)[Gal(b1-3)]GalNAc
Summary of the method: as §1

[19] = target: Neu5Ac(a2-3)Gal6S(b1-4)GlcNAc
Summary of the method: as §1

[20] = target: Neu5Ac(a2-3)[GalNAc(b1-4)]Gal(b1-4)GlcNAc(b1-3)GalNAc
Summary of the method: as §1

[21] = target: Neu5Ac(a2-6)Gal(b1-3)GlcNAc(b1-3)[Gal(b1-4)GlcNAc(b1-6)]Gal(b1-4)Glc
Summary of the method: as §1

[22] = target: Neu5Ac(a2-6)Gal(b1-4)GlcNAc(b1-2)Man(a1-6)[Gal(b1-4)GlcNAc(b1-2)Man(a1-3)]Man(b1-4)GlcNAc(b1-4)GlcNAc
Summary of the method: as §1

[23] = target: Neu5Ac(a2-6)Gal(b1-4)GlcNAc(b1-2)[Neu5Ac(a2-6)Gal(b1-4)GlcNAc(b1-6)]Man(a1-6)[Neu5Ac(a2-6)Gal(b1-4)GlcNAc(b1-2)Man(a1-3)][GlcNAc(b1-4)]Man(b1-4)GlcNAc(b1-4)GlcNAc
Summary of the method: as §1

[24] = target: Neu5Ac(a2-8)Neu5Ac(a2-3)Gal(b1-4)GlcNAc
Summary of the method: as §1

[25] = target: Neu5Ac(a2-8)Neu5Ac(a2-8)Neu5Ac(a2-3)[GalNAc(b1-4)]Gal(b1-4)Glc
Summary of the method: as §1

[26] = target: Neu5Gc(a2-3)Gal(b1-4)Glc
Summary of the method: as §1

[27] = target: Neu5Gc(a2-3)Gal(b1-4)GlcNAc(b1-3)Gal(b1-4)GlcNAc(b1-2)Man(a1-3)[Neu5Gc(a2-3)Gal(b1-4)GlcNAc(b1-3)Gal(b1-4)GlcNAc(b1-2)Man(a1-6)]Man(b1-4)GlcNAc(b1-4)GlcNAc
Summary of the method: as §1

[28] = target: Neu5Gc(a2-3)Gal(b1-4)[Fuc(a1-4)]GlcNAc
Summary of the method: as §1

B1: EEA (Euonymus europaeus) (protein)
chain: MASTIIATGPTYRVYCRAAPNYNMIVGKGVAFLAPIDETNELQYWYKDDTYSYIKDEAGLPAFSLVNKATGLTLKHSNHHPVPVKLVTYNPNVVDESVLWSQADDRGDGYSAIRSLTNPASHLEAAPLNDWSYNGAIIMGGVWIDAYNQQWKIEPHTG
- glycan array binding signal (z-score) [1]: -0.159
- glycan array binding signal (z-score) [2]: -0.217
- glycan array binding signal (z-score) [3]: -0.14
- glycan array binding signal (z-score) [4]: -0.097
- glycan array binding signal (z-score) [5]: -0.178
- glycan array binding signal (z-score) [6]: 0.509
- glycan array binding signal (z-score) [7]: -0.138
- glycan array binding signal (z-score) [8]: -0.152
- glycan array binding signal (z-score) [9]: -0.242
- glycan array binding signal (z-score) [10]: -0.204
- glycan array binding signal (z-score) [11]: -0.221
- glycan array binding signal (z-score) [12]: -0.056
- glycan array binding signal (z-score) [13]: -0.177
- glycan array binding signal (z-score) [14]: -0.187
- glycan array binding signal (z-score) [15]: -0.092
- glycan array binding signal (z-score) [16]: -0.246
- glycan array binding signal (z-score) [17]: -0.137
- glycan array binding signal (z-score) [18]: -0.043
- glycan array binding signal (z-score) [19]: -0.212
- glycan array binding signal (z-score) [20]: 0.46
- glycan array binding signal (z-score) [21]: -0.232
- glycan array binding signal (z-score) [22]: -0.233
- glycan array binding signal (z-score) [23]: -0.179
- glycan array binding signal (z-score) [24]: -0.253
- glycan array binding signal (z-score) [25]: -0.063
- glycan array binding signal (z-score) [26]: -0.084
- glycan array binding signal (z-score) [27]: -0.183
- glycan array binding signal (z-score) [28]: -0.482
